Measurements from PubChem BioAssay (NCI).
This is part of a sample that, as a whole, favours compounds with a hit. Of some 79,000 tested, about 15% had one in any assay. No stated cut-off is given here; in the data, active means growth inhibition above about 70%; inactive means the rest. Where a SMILES comes first, the peptide text is derived from it. Bridges are numbered along the chain shown (N, C = ends). Roman numbers before positions name the chains, in order. The star is where a group is joined. Cbz = O=C(OCc1ccccc1)*

Columns and labels:
[1] = NCI Yeast Anticancer Drug Screen. Data for the rad50 strain (AID 155);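 further: 0% = growth of vehicle-only cultures of the same strain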; details: S. cerevisiae rad50 strain growth inhibition; at 50.0 µM; stronger effect = higher value
In short: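 Compounds were tested on a yeast strain with an engineered DNA damage repair alteration; the reported value is growth inhibition normalised to vehicle treatment.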

[2] = NCI Yeast Anticancer Drug Screen. Data for the mec2-1 strain (AID 157); details: S. cerevisiae mec2-1 strain, at 50.0 µM, stronger effect = higher value
In short: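 Growth inhibition is read against vehicle-treated controls after compound exposure of the mec2-1 yeast strain, which is defective in DNA damage repair or cell cycle control.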

[3] = NCI Yeast Anticancer Drug Screen. Data for the sgs1 mgt1 strain (AID 161);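 further: 0% = growth of cultures given vehicle only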; details: S. cerevisiae sgs1 mgt1 strain, at 50.0 µM, stronger effect = higher value
In short: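 Yeast cells carrying a defined DNA-repair defect were exposed to test compounds. Growth inhibition was measured relative to vehicle-treated controls.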

[4] = NCI Yeast Anticancer Drug Screen. Data for the cln2 rad14 strain (AID 165);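 further: 0% = growth equal to vehicle treated cultures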; details: S. cerevisiae cln2 rad14 strain, at 50.0 µM, stronger effect = higher value
In short: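 Growth inhibition, relative to vehicle-treated controls, is the read-out. The test organism is a yeast strain with defined genetic alterations, cln2 rad14.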

[5] = NCI Yeast Anticancer Drug Screen. Data for the bub3 strain (AID 167); details: S. cerevisiae bub3 mutant strain, at 50.0 µM, stronger effect = higher value
In short: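 Growth of a checkpoint-deficient yeast mutant is measured after compound exposure. Values represent inhibition relative to vehicle.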

[6] = NCI Yeast Anticancer Drug Screen. Data for the mlh1 rad18 strain (AID 175); details: S. cerevisiae mlh1 rad18 strain growth inhibition; at 50.0 µM; stronger effect = higher value
In short: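 Cells of a genetically altered yeast strain, deficient in DNA damage repair, were treated with compound. Their growth was then compared with that of vehicle-treated cultures to give inhibition.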

Measured: growth inhibition

Clc1nc(C(Cl)Cl)nc2ccccc12
inactive: [1] 9.65% | [2] 10.8% | [3] 14.2% | [4] 2.9% | [5] 16.1% | [6] 12.4%

COC1=CC(=O)/C(=C(O)/C=C/c2ccccc2)C(=O)C1(C)C
inactive: [1] 3.2% | [2] -1.65% | [3] 16.9% | [4] -2.5% | [5] 14.6% | [6] 29.4%

Cc1ccc(O)c(C2C=CCC2)c1 (configuration not stated)
inactive: [1] 8.6% | [2] -7.25% | [3] 22.8% | [4] 7.5% | [5] -1.35% | [6] 4.2%

ClCCCCOC1CCCCO1 (configuration not stated)
inactive: [1] -4.6% | [2] 5.35% | [3] 4.9% | [4] 2.7% | [5] -12.7% | [6] -29.8%

CCN(CC)CCS(=O)(=O)CCS(=O)(=O)CCN(CC)CC
inactive: [1] 18.5% | [2] 10.9% | [3] 25.2% | [4] 25.2% | [5] 4.4% | [6] 14.2%

CC(C)C(NC(=O)C(CSSCC(NC(=O)OCc1ccccc1)C(=O)NC(C(=O)O)C(C)C)NC(=O)OCc1ccccc1)C(=O)O (stereo not drawn) (I: Cbz-Cys-Val-OH / II: Cbz-Cys-Val-OH; disulfide I:1-II:1; configuration not given here)
inactive: [1] 1.4% | [2] 11.3% | [3] -3.75% | [4] -3.25% | [5] -1% | [6] 3.3%

N#CCCn1cnc2c(Cl)ncnc21
inactive: [1] -10.2% | [2] 5.15% | [3] -18.2% | [4] -12.7% | [5] -7% | [6] -2.6%

N/N=C(\Cc1ccccc1)NN=C(N)N
inactive: [1] 13.6% | [2] -11.2% | [3] 14.8% | [4] 20.1% | [5] -9.45% | [6] 20.3%

COc1cc(C2c3cc4c(cc3OC(NNC(N)=S)C2C)OCO4)cc(OC)c1OC (configuration not stated)
inactive: [1] -4% | [2] -17.4% | [3] 2.5% | [4] -0.2% | [5] 6.95% | [6] -9.9%

CN(C)S(=O)(=O)c1ccc(CCc2ccc(S(=O)(=O)N(C)C)cc2)cc1
inactive: [1] 13.6% | [2] 2.65% | [3] -12.7% | [4] 5.9% | [5] 6.35% | [6] 6.2%

COc1ccc2[nH]c(=O)oc(=O)c2c1
inactive: [1] 1% | [2] 1.25% | [3] -7.5% | [4] -33.9% | [5] -16.4% | [6] -2.8%

CSCCCC(N)=O
inactive: [1] 1.85% | [2] -11.3% | [3] -1.5% | [4] 0.7% | [5] -10.2% | [6] 3.9%

Cc1ccc(C(=O)OCC2OC(Cl)CC2OC(=O)c2ccc(C)cc2)cc1 (configuration not stated)
inactive: [1] 22.6% | [2] -13.7% | [3] 26.8% | [4] -36% | [5] 2.85% | [6] -8.3%

COc1ccccc1CNCCCCCCNCCSSCCNCCCCCCNCc1ccccc1OC
inactive: [1] 6.55% | [2] 5.1% | [3] 7.4% | [4] -36.7% | [5] -2.35% | [6] 32.5%

NC(=S)NNC(=O)c1ccccc1
inactive: [1] -16.7% | [2] -10.6% | [3] -2.25% | [4] 9.65% | [5] 6.75% | [6] -2.55%

S=C1NNC2(C(=S)N1)c1ccccc1-c1ccccc12
inactive: [1] 32.4% | [2] -11.2% | [3] 14.6% | [4] 5% | [5] 3.2% | [6] 55.4%

O=C(NCCCl)NCC1CCCCO1 (configuration not stated)
inactive: [1] -2.8% | [2] 7% | [3] 0.2% | [4] -76.3% | [5] -3.9% | [6] -12%

Cc1ccc(Cl)c(NC(=O)COc2ccc(Cl)cc2)c1
inactive: [1] -1.2% | [2] 28.3% | [3] 22.3% | [4] -6.6% | [5] 32.7% | [6] 26.4%

Clc1ccc(-c2ccncc2)cc1
inactive: [1] 17.1% | [2] -9.15% | [3] 7.2% | [4] -69.7% | [5] 13.1% | [6] 5.7%

CC(C)(O)c1cc(Cl)ccc1Sc1ccccc1
inactive: [1] -20.6% | [2] -15.2% | [3] -8.85% | [4] 13.7% | [5] 4.85% | [6] -8.2%

COc1cccc(CCO)c1OC
inactive: [1] 1.3% | [2] -13.2% | [3] 10.9% | [4] -10.4% | [5] 5.2% | [6] 10.9%

O=C(O)COc1cc(Br)cc(Br)c1
inactive: [1] 1.4% | [2] -14.2% | [3] -7.55% | [4] 16% | [5] -3.9% | [6] -1.7%

N#CC(C(=O)O)C(c1c(Cl)cccc1Cl)C(C#N)C(=O)O (configuration not stated)
inactive: [1] 23.2% | [2] -6.7% | [3] -0.7% | [4] -1.3% | [5] 5.25% | [6] 15.6%

CC(C)(Cc1ccccc1)C(=C=C=C=C(c1ccccc1)C(C)(C)Cc1ccccc1)c1ccccc1
inactive: [1] -14.8% | [2] -3.7% | [3] -32.2% | [4] 5.9% | [5] 2.95% | [6] -15.7%

CCCCOC(=O)C1CCCCC1C(=O)OCCCC (configuration not stated)
inactive: [1] -3.7% | [2] 14.8% | [3] -0.45% | [4] 63.1% | [5] 12.2% | [6] -21.4%

CS(=O)(=O)Cc1cc(-c2ccccc2)no1
inactive: [1] 15.1% | [2] 28.1% | [3] 8.7% | [4] -3.4% | [5] 7.75% | [6] 9.85%

CC(C)C(C(=O)O)N(CC1(O)OCC(O)C(O)C1O)N=O (configuration not stated)
inactive: [1] -0.2% | [2] -18.4% | [3] -2.85% | [4] 0.1% | [5] -11.1% | [6] -12.9%

CC1CCC(C(C)(C)NO)C(=O)C1 (configuration not stated)
inactive: [1] -2.8% | [2] 0% | [3] -4.8% | [4] -8.1% | [5] -2.1% | [6] 0.7%

COC1OC(CN)C(O)C(O)C1O (configuration not stated)
inactive: [1] 0.15% | [2] 12.1% | [3] 2.35% | [4] 28.2% | [5] 5.7% | [6] 43.2%

COC(=O)C1(C)CCCC2(C)C1CCC13OC(=O)C(C(C)C)(CC21)C3O (configuration not stated)
inactive: [1] -3.6% | [2] -28.3% | [3] -10.8% | [4] -33.7% | [5] -1.45% | [6] -28.8%

O=C(O)c1ccccc1NC(C(=O)O)c1ccccc1 (configuration not stated)
inactive: [1] -13.1% | [2] -4.25% | [3] -27.4% | [4] 9.1% | [5] -18.9% | [6] -11.7%

CCc1ccc(S(N)(=O)=O)cc1
inactive: [1] 11.1% | [2] -4.1% | [3] -16.3% | [4] -24.6% | [5] -7% | [6] -168%

O=[N+]([O-])c1ccc(C2ON2C2CCCCC2)cc1 (configuration not stated)
inactive: [1] -0.75% | [2] -2.55% | [3] 18.7% | [4] -22.3% | [5] -10.8% | [6] 5.3%

OC(c1ccccc1)(c1ccccc1)C(O)(c1ccccc1)c1ccccc1
inactive: [1] 4.3% | [2] 6.25% | [3] 19.5% | [4] -16.2% | [5] -3.35% | [6] 33.4%

c1cncc(-c2c3ccccc3cc3ccccc23)c1
inactive: [1] 22.3% | [2] -16% | [3] 2.8% | [4] -8.5% | [5] 4.8% | [6] 5.1%

C[n+]1ccccc1/C=C/c1csc2ccccc12
inactive: [1] -0.85% | [2] 5.35% | [3] 4.75% | [4] -11.8% | [5] -0.6% | [6] -3.8%

O=C(NC1CCCCC1)N(C(=O)C(F)(F)F)C1CCCCC1
inactive: [1] 9.05% | [2] 3.6% | [3] -5.15% | [4] 9.8% | [5] -2.4% | [6] 14.7%

CCCCOC(OCCCC)C(OCCCC)OCCCC
inactive: [1] 18.9% | [2] 8.2% | [3] 19.8% | [4] -0.4% | [5] 16.4% | [6] 38%

CCOC(=O)C(NC(=O)/C=C\C(=O)O)C(C)C (configuration not stated)
inactive: [1] 3.7% | [2] 22.1% | [3] 2.55% | [4] 23.9% | [5] 15.4% | [6] 35.2%

O=S1(=O)OCCC1C(O)(c1ccccc1)c1ccccc1 (configuration not stated)
inactive: [1] 1.7% | [2] -3.65% | [3] 6.8% | [4] -49.3% | [5] 11.2% | [6] 16.9%

Clc1ncnc2c1cnn2-c1ccccc1
inactive: [1] -4.05% | [2] -8.55% | [3] 1.05% | [4] -30.9% | [5] -2.55% | [6] -6.1%

CSC(=Nc1ccc(Br)cc1)NC(=O)c1cc([N+](=O)[O-])cc([N+](=O)[O-])c1
inactive: [1] -33% | [2] 3.4% | [3] 23.1% | [4] -58% | [5] 6.2% | [6] -18.8%
